Compounds with a hit are over-represented: about 4.7% of the library has one in this group of screens.
tim10-1 inh: inhibits growth of tim10-1 mutant yeast. S. cerevisiae tim10-1 ts strain growth, BacTiter-Glo, 24 h. inhibition, % at 20 µM. hit rate 2.2% among 330,000. AID 463190;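 active = inhibition of at least 40%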;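 also: mutant grown at 25 °C; 0% = DMSO wells with yeast and 100% = wells holding no yeast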
Calb FLC: affects C. albicans growth with fluconazole | C. albicans CaCi-2 (fluconazole-resistant clinical isolate) + fluconazole, Alamar Blue growth, 48 h | growth inhibition, % (concentration not given with the values) | hit rate 0.57% among 300,000;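 active = growth inhibition above about 58% in most replicates, limit read from the data, passing the limit was not always enough; inconclusive = exactly half the replicates above a set limit; inactive = most replicates below a set limit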;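 also: all wells also contain fluconazole at 8 µg/ml as a sub-toxic cotreatment; 0% = median of DMSO wells and 100% = median of geldanamycin control wells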
PfHsp90 yeast 2: inhibits growth of yeast expressing Plasmodium falciparum Hsp90; S. cerevisiae expressing PfHsp90, BacTiter-Glo ATP, 48 h; yeast lacking PDR1 and PDR3 efflux regulators; inhibition, % at 9.4 µM; hit rate 0.32% among 310,000;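 active = every replicate shows inhibition above about 80%, whatever the replicate mean, limit read from the data; inconclusive = mean inhibition reaches the set limit but some replicate falls short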;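 also: 0% = DMSO neutral controls and 100% = 20 µM radicicol positive controls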
TIM10 inh: inhibits growth of TIM10 yeast strain. AID 463195. inhibition, % at 10 µM. hit rate 1.4% among 330,000. S. cerevisiae TIM10 strain growth, BacTiter-Glo luminescence, 24 h;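 active = inhibition of 40% or more at the single tested concentration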;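 also: wild-type TIM10 isogenic control strain grown at permissive 25 °C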
tim23-1 inh: growth inhibitors of tim23-1 mutant yeast; S. cerevisiae tim23-1 growth, BacTiter-Glo luminescence, 24 h; hit rate 1.3% among 330,000; inhibition, % at 20 µM; AID 463212;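 active = growth inhibition of the mutant yeast at or above 50%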;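 also: temperature-sensitive mutant grown at 25 °C; plate controls were DMSO-treated mutant yeast for no effect and medium wells lacking yeast for full effect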
SKKanGAS inh: SKKanGAS growth inhibition; S. pyogenes SKKanGAS, kanamycin growth, BacTiter-Glo, 6 h; hit rate 1.3% among 300,000; inhibition, % at 7.5 µM;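 active = mean replicate score, as percent of positive control median, at least 50; inconclusive = mean below 50 but one replicate at or above 50; inactive = mean and every replicate below 50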;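 also: strain carries kanamycin resistance gene driven by streptokinase promoter and grows in 40 µg/ml kanamycin; loss of luminescence reflects streptokinase promoter inhibition or plain growth inhibition; 0% = median of DMSO wells and 100% = positive control at its reference dose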
tim10-1 conf: tim10-1 yeast growth inhibition, confirmed | shares compounds with tim10-1 inh | S. cerevisiae tim10-1 ts strain growth, BacTiter-Glo, 24 h | inhibition, % at 20 µM | hit rate 56% among 7,400 | AID 463213;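 active = inhibition of yeast growth at or above a set limit in either of two repeat tests at 20 µM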;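 also: tim10-1 mutant grown at permissive 25 °C to find synthetic lethal compounds; 0% = DMSO yeast wells and 100% = medium wells without yeast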
* hit, by the source's call.

Screening COc1cccc(C(C)NC(=S)NCc2ccc(F)cc2)c1 (stereo not given) returned tim10-1 inh 42*, Calb FLC -5, PfHsp90 yeast 2 -8, TIM10 inh 25, tim23-1 inh 24, SKKanGAS inh 3 and tim10-1 conf -1.
`N#CCC(=O)c1ccccc1Oc1ccc(Cl)cc1` gave tim10-1 inh 50*, Calb FLC 20, PfHsp90 yeast 2 -12, TIM10 inh 22, tim23-1 inh 47, SKKanGAS inh 16 and tim10-1 conf 29*.
CC(C)Sc1oc(-c2ccco2)nc1S(=O)(=O)c1ccccc1 was read as tim10-1 inh 41*, Calb FLC 1, PfHsp90 yeast 2 -9, TIM10 inh 30, tim23-1 inh 49, SKKanGAS inh -1 and tim10-1 conf 30.
For O=C(O)c1ccc(NC(=S)NCc2ccccc2)cc1 the results were tim10-1 inh -6, Calb FLC 6, PfHsp90 yeast 2 -6, TIM10 inh 12, tim23-1 inh -3 and SKKanGAS inh -2.
Screening Cc1ccc2oc(C(=O)N(Cc3ccc(N(C)C)cc3)CC3CCCO3)c(C)c2c1 (stereo not given) returned tim10-1 inh 40, Calb FLC -5, PfHsp90 yeast 2 -4, TIM10 inh 1, tim23-1 inh 37, SKKanGAS inh -2 and tim10-1 conf -11.
Screening COc1ccc(NC(=O)C(=O)N/N=C/c2cccnc2)c(OC)c1 returned tim10-1 inh 5, Calb FLC 28, PfHsp90 yeast 2 14, TIM10 inh 6, tim23-1 inh 9 and SKKanGAS inh -8.
`CCCCCCCSc1nsc(N)n1` gave tim10-1 inh 45*, Calb FLC -18, TIM10 inh 24, tim23-1 inh 43, SKKanGAS inh -9 and tim10-1 conf 21.
`CN1CCC(n2[nH]c(-c3ccccc3)c(Cc3ccccc3)c2=O)CC1` gave PfHsp90 yeast 2 -4.
CC(C)=NOCC(=O)Nn1c(COc2c(C)cccc2C)nc2ccccc2c1=O was read as tim10-1 inh 26, Calb FLC 15, PfHsp90 yeast 2 19, TIM10 inh 3, tim23-1 inh 31 and SKKanGAS inh -4.
Screening COc1ccc(N(CC(=O)NCc2ccccc2OC)S(=O)(=O)c2ccc(C)cc2)cc1Cl returned tim10-1 inh 17, Calb FLC -6, PfHsp90 yeast 2 -14, TIM10 inh 6, tim23-1 inh 25 and SKKanGAS inh 5.
`CCc1ccc(OCC(=O)Nc2ccc(S(=O)(=O)N3CCOCC3)cc2)cc1` gave tim10-1 inh 40, Calb FLC 6, TIM10 inh 16, tim23-1 inh 31, SKKanGAS inh 22 and tim10-1 conf 33*.
Screening CC(C)CC1C2C(=O)N(c3ccccc3)C(=O)C2ON1c1ccccc1 (stereo not given) returned tim10-1 inh 18, Calb FLC 8, PfHsp90 yeast 2 15, TIM10 inh 22, tim23-1 inh 20 and SKKanGAS inh 2.
Screening COc1ccc(NC(=O)C2CCN(S(=O)(=O)c3cn(C)nc3C)CC2)cc1 returned tim10-1 inh -7, Calb FLC 0, PfHsp90 yeast 2 15, TIM10 inh 3, tim23-1 inh 8 and SKKanGAS inh 0.
COc1ccc(N2CCN(C(c3ccccc3OC)c3nnnn3Cc3ccco3)CC2)cc1 (stereo not given) was read as tim10-1 inh 40*, Calb FLC -3, PfHsp90 yeast 2 4, TIM10 inh 4, tim23-1 inh 13, SKKanGAS inh 2 and tim10-1 conf 22.
COCCn1c(=S)[nH]c2sc3c(c2c1=O)CCC(C)C3 (stereo not given) was read as tim10-1 inh 12, Calb FLC 1, PfHsp90 yeast 2 -79, TIM10 inh 5, tim23-1 inh 28 and SKKanGAS inh 3.
Screening COc1ccc(-n2c(=O)c3ccccc3n(Cc3ccccc3F)c2=O)cc1OC returned tim10-1 inh 12, Calb FLC -7, PfHsp90 yeast 2 -15, TIM10 inh -5, tim23-1 inh 24 and SKKanGAS inh -5.
Screening FC(F)C(F)(F)C(F)(F)C(F)(F)c1cc(-c2ccccc2)n[nH]1 returned tim10-1 inh 48*, Calb FLC -28, PfHsp90 yeast 2 -30, TIM10 inh 39, tim23-1 inh 47, SKKanGAS inh 12 and tim10-1 conf 30*.
For Cc1cccc(CS(=O)(=O)c2ncc(Cl)c(C(=O)NCc3ccccc3)n2)c1 the results were tim10-1 inh 44*, Calb FLC -13, PfHsp90 yeast 2 -2, TIM10 inh 17, tim23-1 inh 38, SKKanGAS inh -25 and tim10-1 conf -39.
`CC1(C)CC(=O)C2=C(C1)OC(N)=C(C#N)C21C(=O)N(CN2CCOCC2)c2ccccc21` (stereo not given) gave tim10-1 inh 8, Calb FLC -5, PfHsp90 yeast 2 19, TIM10 inh 2, tim23-1 inh 16 and SKKanGAS inh -4.
For CCc1ccc(C(=O)COC(=O)c2cccnc2Cl)cc1 the results were tim10-1 inh -4, Calb FLC 12, PfHsp90 yeast 2 1, TIM10 inh -12, tim23-1 inh 9 and SKKanGAS inh -2.
C/C(=N\Nc1ccc(Cl)c(Cl)c1)c1ccc(-n2ccnc2)cc1 was read as tim10-1 inh 46*, Calb FLC -1, PfHsp90 yeast 2 -22, TIM10 inh 35, tim23-1 inh 12, SKKanGAS inh 81* and tim10-1 conf 19.
O=C(COc1ccccc1Cl)NC(=S)Nc1ccccc1N1CCCC1 was read as tim10-1 inh 51*, Calb FLC 0, PfHsp90 yeast 2 9, TIM10 inh 19, tim23-1 inh 29, SKKanGAS inh 4 and tim10-1 conf 20.
Screening Cc1cccc(/C(N)=N/OC(=O)Cc2ccccc2)c1 returned tim10-1 inh 37, Calb FLC 19, PfHsp90 yeast 2 8, TIM10 inh 34, tim23-1 inh 30 and SKKanGAS inh 26.
O=C(CSc1nnc(-c2ccc(F)cc2)o1)Nc1ccccc1N1CCOCC1 was read as tim10-1 inh 40*, Calb FLC -5, PfHsp90 yeast 2 18, TIM10 inh 37, tim23-1 inh 28, SKKanGAS inh -3 and tim10-1 conf 26.
